The record followed here is PubChem BioAssay AID1063 (University of Pittsburgh Molecular Library Screening Center, 2008).

The whole screen tested about 200,000 compounds, of which about 18,000 (9%) were called active. Rule as the data show it: active = inhibition above about 50%; inactive = the rest. The entries come from a sample that favours actives as a whole.

The test can be described thus: Leishmania major promastigote growth inhibition, primary screen (AID 1063).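 Also: promastigotes grown with compound for 44 hours at 28 °C.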 Particulars: Leishmania major promastigotes, resazurin fluorescence viability; at 10 µM; stronger effect = higher value.
One may read the inhibition as the drop in the measured response relative to a control, in per cent. Turning to `C=CCNC(=S)N1CCN(CCN=Cc2c(C)[nH]n(-c3ccc([N+](=O)[O-])cc3)c2=O)CC1`, the inhibition is -7.1% (inactive).

For `CCCOc1ccc(Cn2ccnc2)cc1[N+](=O)[O-]`, the inhibition was 85.9% (active).

As for `COc1cccc(/C=C/C(=O)Nc2ccc3c(c2)OCCO3)c1`, the inhibition is 13.7% (inactive). On to `COc1cc(OC)cc(C(=O)OCC(=O)Nc2sccc2C(N)=O)c1`, for which the inhibition is 18.3% (inactive). Turning to `COc1ccc(OC)c(NC(=S)N2CCc3ccccc3C2)c1`, the inhibition is 5.86% (inactive). Take `Cc1nn(CC(=O)Nc2ccc3c(c2)OCO3)c(C)c1[N+](=O)[O-]`: the inhibition was 7.29% (inactive). On to `CC1(C)CC(=O)CC2(C1)NCC(c1ccccc1Cl)c1c2[nH]c2ccccc12` (centres undefined), for which the inhibition is 53.5% (active). The figure for `Cc1ccccc1OCC(O)CN1CCN(c2ccccn2)CC1` (centres undefined) is 3.89% (inactive); for `O=C(CN1CCCCC1)Nc1ccccc1Cl` it is -0.98% (inactive); for `Cc1ccc(NC(=S)N/N=C2/CCCc3c(C)cc(C)cc32)cc1` it is -7.12% (inactive). On to `Cn1c(CCC(=O)Nc2ccccc2F)nnc1SCC(=O)Nc1ccccc1Cl`, for which the inhibition was 2.13% (inactive).

For `Cn1c(NN)nc2sc3c(c2c1=O)CCC3`, the inhibition is -2.23% (inactive). In the case of `Fc1cnc(N2CCOCC2)nc1NCc1ccccc1`, the inhibition was 0.72% (inactive). As to `CC1(C)CC(=O)C(CC(=O)N2CCC(Cc3ccccc3)CC2)C(=O)C1`, the inhibition was -0.44% (inactive). On to `COC(=O)c1ccccc1NC(=O)C1CC(=O)N(c2ccc(OC)cc2)C1` (centres undefined), for which the inhibition was -10.5% (inactive). Take `Cc1cccc(N2CCN(C(=O)c3ccccc3NC(=O)C3CCCCC3C(=O)O)CC2)c1` (centres undefined): the inhibition was -7.46% (inactive).

Take `O=C(CCN1CCCCC1)N=Nc1c(O)[nH]c2ccccc12`: the inhibition is 11.4% (inactive). `CCN(CC)CCNC(=O)c1sc2ncn(CC(=O)Nc3ccc(C)c(Cl)c3)c(=O)c2c1C`: the inhibition is 87.1% (active). `CCNC(=O)CSc1nc(-c2ccccc2)cs1`: the inhibition is 3.19% (inactive).

Regarding `O=C(CSc1nnc(-c2ccncc2)n1-c1ccc(Cl)cc1)Nc1ccc(C(=O)O)cc1`, the inhibition was -7.6% (inactive). With `Cc1cccc(OCC(O)CN2CCN(CCN3C(=O)c4cccc5cccc(c45)C3=O)CC2)c1C` (centres undefined), the inhibition is 99.9% (active). In the case of `CC1=NCCN1S(=O)(=O)c1cccc([N+](=O)[O-])c1`, the inhibition was 0.00784% (inactive).

In the case of `Cc1ccc(CN2CCC(N3CCC(C(=O)NCC4CCCO4)CC3)CC2)o1` (centres undefined), the inhibition is -6.4% (inactive).

In the case of `CC(C)(C)NC(=O)CN(C(=O)c1ccc(Cl)nc1)c1cccc2ccccc12`, the inhibition is 31.5% (inactive). Regarding `CC1=NN(Cc2ccccc2)C(=O)/C1=C/c1ccc(N(C)C)cc1`, the inhibition is -0.65% (inactive). Turning to `Cc1cc(C)nc(NNC2=CC(=O)CC(C)(C)C2)n1`, the inhibition is -7.56% (inactive). The figure for `Cc1ccc(-n2ncc3c2ncn2nc(-c4ccco4)nc32)c(C)c1` is -2.03% (inactive). On to `COc1ccc(C(=O)CSc2nnc(NC(=O)C3CC(=O)N(c4cccc(OC)c4)C3)s2)cc1` (centres undefined), for which the inhibition was 56.9% (active).

For `O=C(C1CCCO1)N(c1ccc(F)cc1)C1C=CS(=O)(=O)C1` (centres undefined), the inhibition is -5.34% (inactive). Consider `O=C(CCCCCNC(=O)c1ccccc1)N/N=C/c1ccccc1`, for which the inhibition was -3.34% (inactive). For the compound `O=C(CSc1nc(C2CC2)nc2ccccc12)Nc1ccc2c(c1)OCCO2`, the inhibition is 6.82% (inactive).

With `C=CCn1c(CC(=O)Nc2cccc(OC)c2)nnc1SCC(=O)NC1CCCCC1`, the inhibition is -2.71% (inactive). As for `COCC(C)n1c(C)cc(C(=O)COc2ccc(C)nc2[N+](=O)[O-])c1C` (centres undefined), the inhibition is 3.94% (inactive). Turning to `CC1(C)CC(=O)c2c(n(S(=O)(=O)c3ccccc3)c3ccc(NS(=O)(=O)c4ccccc4)cc23)C1`, the inhibition was 98.6% (active). With `O=C(O)C1C2CC2CN1C(=O)c1ccc(Cl)cc1Cl` (centres undefined), the inhibition is -2.09% (inactive). For `S=c1[nH]nc(Nc2ccccc2)s1`, the inhibition was -10.1% (inactive). The figure for `O=C(Cn1nnc2ccccc2c1=O)NCc1ccc(Cl)cc1` is -4.83% (inactive); for `CC(=O)c1c(C)[nH]c(C(=O)OCC(=O)Nc2cc(S(=O)(=O)N3CCCCC3)ccc2C)c1C` it is 95.4% (active); for `Cc1ccc(OCCCC(=O)NC(C)c2ccccc2)c(C)c1` (centres undefined) it is 11.7% (inactive). For `C=CCOc1ccc(Cl)cc1CNCCCN1CCOCC1`, the inhibition was 69.1% (active). On to `CN(C)c1ccc(/C=N/N(Cc2ccccc2)c2ccccc2)cc1`, for which the inhibition was 3.58% (inactive). For the compound `CCNC(=O)NNC(=O)C1CC(c2cccs2)=NO1` (centres undefined), the inhibition was -8.39% (inactive). On to `COCCCNC(=S)N(Cc1ccccc1)Cc1ccc(F)cc1`, for which the inhibition was 9.14% (inactive).

Consider `Cc1nc(N2CCC(C)CC2)c2c(C)c(C(=O)Nc3cc(F)ccc3C)sc2n1`, for which the inhibition is 72.2% (active). Take `Cc1cc(C)c2c3c(sc2n1)C(c1ccccc1)C(C#N)=C(N)O3` (centres undefined): the inhibition is 100% (active). Then `C=CCn1cc(-c2cccc(C(F)(F)F)c2)cc(C#N)c1=O`, with 10.4% (inactive); and `Cc1c(NC(=O)C(C)OC(=O)c2cc3c4ccccc4n(C)c3s2)c(=O)n(-c2ccccc2)n1C` (centres undefined), with 88.6% (active).

Turning to `O=C(Nc1c2c(nc3ccccc13)CCCC2)c1ccccc1Br`, the inhibition is 6.31% (inactive). For `COc1cccc(CN2CCNC(=O)C2CC(=O)N(C)CCc2ccccn2)c1` (centres undefined), the inhibition is 1.29% (inactive). With `COc1cc(CNC2CCCC2)c(Br)cc1OCc1ccccc1`, the inhibition was 35.4% (inactive). For `O=C(NC1(C(F)(F)F)NC(=O)N(C2CCCCC2)C1=O)c1ccco1` (centres undefined), the inhibition is -0.8% (inactive). Take `O=c1cc(N2CCCCC2)c(-c2ccccc2)nn1Cc1cccc(F)c1`: the inhibition is 16.7% (inactive). Then `Cc1occc1C(=O)Nc1nnc(C2CCCCC2)s1`, with 7.17% (inactive); and `Cc1cc(C)c(C(N)=O)c(Cl)n1`, with -12.9% (inactive). Consider `CSCCC(NC(=O)c1ccc(=O)n(C)n1)c1nc2ccccc2[nH]1` (centres undefined), for which the inhibition was -5.06% (inactive). With `O=C(C[n+]1ccccc1)N/N=C/c1ccc(O)cc1`, the inhibition is -6.86% (inactive). As for `O=C(CC(=O)Nc1ccc(Cl)c(Cl)c1)N/N=C/c1ccc(O)cc1`, the inhibition was 59.3% (active).

For the compound `C/C(=N\NC(=S)NCc1ccccc1)C1CCCCC1`, the inhibition is 89.9% (active). With `CC1(C)CC(=O)C=C(N2CCOCC2)C1`, the inhibition was -0.57% (inactive). Take `CCCCCCCCCOC1OC(CO)C(O)C(O)C1NC(C)=O` (centres undefined): the inhibition was 16.4% (inactive). Turning to `O=C(Nc1ccc(N2CCN(C(=O)c3cccs3)CC2)cc1)c1cccnc1Cl`, the inhibition is 16.4% (inactive). Turning to `COc1ccc(/C=N/NC(=O)Cn2cc(C(F)(F)F)ccc2=O)cc1`, the inhibition is 4.79% (inactive).

In the case of `CCNC(=O)N1c2ccccc2Sc2ccccc21`, the inhibition was 4.94% (inactive). As to `CCOC(=O)c1ccc(NC(=O)CSc2nnc(COc3ccccc3OC)n2C)cc1`, the inhibition was 89% (active).
